From the supplement of paper PMC5736601
± gives the uncertainty stated by the source.

Test system: human primary fetal neurons
Assay: surviving MAP-2+ neurons after FeSO4 challenge with drug pre-treatment, relative to untreated control (% of untreated control); higher = more neuroprotection against iron toxicity
Settings: 10 µM; FeSO4 concentration 25-50 µM; 24 h
Procedure: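 Human fetal primary neurons (96-well, AIM-V serum-free medium) were pre-treated for 1 h with each NINDS Custom Collection II drug at 10 µM, then challenged with FeSO4 (25 or 50 µM). After 24 h they were fixed, stained with anti-MAP-2 and counted by automated imaging (ImageXpress/MetaXpress). MAP-2+ neuron counts were normalised to untreated control wells (100%); values are the mean of 1-4 independent experiments, each in quadruplicate.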

Structure (SMILES) | surviving MAP-2+ neurons
Cc1ccc(O)cc1.Cc1cccc(O)c1.Cc1ccccc1O | 6.04 ± 1.1
CN(C)CCOC(c1ccccc1)c1ccccc1.Cn1c(=O)c2[nH]c(Cl)nc2n(C)c1=O | 36.5 ± 5.3
